This is an account of results in PubChem BioAssay AID1402 (National Center for Advancing Translational Sciences (NCATS), 2008).

Structures are written as SMILES. Records with an inconclusive call do not appear. Active and inactive are the calls of the source. The call rests on the fitted dose curve; in most records, active means well fitted curve in the direction sought with a large enough effect in the signal ratio; inconclusive means small, poorly fitted or top-dose-only effect, or effect the other way, or a change in a side signal; inactive means no such curve, though single readings can be large or run the other way; the % refers to the signal ratio.

Sequence of Lutropin-choriogonadotropic hormone receptor (Homo sapiens) (P22888 whole entry, looked up): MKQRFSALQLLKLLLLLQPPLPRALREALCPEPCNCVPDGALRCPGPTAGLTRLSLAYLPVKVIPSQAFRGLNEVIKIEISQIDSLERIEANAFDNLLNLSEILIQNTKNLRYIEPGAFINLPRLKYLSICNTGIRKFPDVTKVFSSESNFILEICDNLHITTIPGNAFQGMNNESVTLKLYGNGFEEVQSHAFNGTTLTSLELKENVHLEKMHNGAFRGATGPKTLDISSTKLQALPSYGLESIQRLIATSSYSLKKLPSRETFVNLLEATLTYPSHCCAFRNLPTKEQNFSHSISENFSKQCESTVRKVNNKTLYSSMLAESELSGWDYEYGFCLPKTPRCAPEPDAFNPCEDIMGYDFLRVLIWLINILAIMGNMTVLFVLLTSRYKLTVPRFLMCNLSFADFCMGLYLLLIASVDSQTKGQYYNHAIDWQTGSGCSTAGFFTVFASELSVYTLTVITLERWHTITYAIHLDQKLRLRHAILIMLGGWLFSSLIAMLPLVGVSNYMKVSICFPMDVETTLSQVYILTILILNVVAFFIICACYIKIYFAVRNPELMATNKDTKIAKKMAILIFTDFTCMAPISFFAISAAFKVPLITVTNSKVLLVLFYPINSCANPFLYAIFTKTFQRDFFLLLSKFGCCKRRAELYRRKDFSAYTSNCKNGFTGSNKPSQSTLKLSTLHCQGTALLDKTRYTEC

This assay concerns the target Lutropin-choriogonadotropic hormone receptor (Homo sapiens) (UniProt P22888). Put plainly: Counterscreen for Agonists of Thyroid Stimulating Hormone Receptor: HTRF Activity in a Luteinizing Hormone Receptor Cell Line. Conditions: HEK293-LHR cells, cAMP HTRF ratio, 30 min; series mostly up to 91.7 µM. From the text:
NIH Chemical Genomics Center [NCGC] NIH Molecular Libraries Screening Centers Network [MLSCN] MLSCN Grant: 1 X01 MH080680-01 PI Name: Dr. Marvin Gershengorn, NIH NCGC Assay Overview: Confirmation of Thyroid Stimulating Hormone Receptor Agonists TSH is an alpha/beta heterodimeric glycoprotein hormone secreted from the anterior pituitary gland which belongs to the glycoprotein hormone family. The actions of TSH are mediated by a seven-transmembrane receptor, which upon TSH binding couples preferentially to the G-alpha (s) protein (Gs), resulting in activation of adenylate cyclase and increase in cyclic adenosine 3', 5' monophosphate (cAMP). The TSH receptor (THSR) is mainly expressed in thyroid follicular cells and regulates their growth and function. Recombinant TSH is used to activate TSHR in patients with thyroid cancer receiving thyroid hormone suppression therapy and to screen for residual tumor after surgery, but it is expensive and must be administered intramuscularly. An orally active small molecule TSHR agonist would serve as an invaluable research tool for studying TSHR pharmacology and physiology, and would have multiple advantages in therapeutic settings. However, no selective small molecule agonist of the TSH receptor exists, and no small molecule screen for TSHR agonists has ever been reported. In order to confirm specificity of the compounds to the TSHR, a confirmatory assay was conducted on a similar family member, the Luteinizing Hormone (LH) receptor, transfected into a HEK 293 cell line, using an orthogonal detection technology to measure cAMP stimulation: antibody-based Homogeneous Time Resolved Fluorescence (HTRF).
NCGC Assay Protocol Summary: Homogeneous Time Resolved Fluorescence (HTRF) cAMP Assay. HEK 293 cells stably transfected with a vector containing the LH receptor and maintained under hygromycin selection were obtained from the laboratory of Dr. Marvin Gershengorn. Compounds were assayed using a HTRF cAMP detection kit (Cisbio) on the LH receptor transfected cell line. Briefly, 750 cells were plated in 2.5 ul/well of complete media (DMEM containing 10 % FCS, and 100 uM RO 20-1724) in 1536 well solid bottom white plates and 23 nl/well compound in DMSO solution or controls was added. Following 30 minute incubation at room temperature, 2.5 ul/well of labeled d2 cAMP and 2.5 ul/well of anti-cAMP antibody (both diluted 1:20 in lysis buffer) were added to each well using a flying reagent dispenser (Aurora Discovery, San Diego) . Plates were measured using the Envision plate reader (PerkinElmer, Boston, MA) with excitation at 330 nm and emissions of 615 nm and 660 nm. Keywords: Luteinizing hormone LH, Thyroid-stimulating hormone TSH, TSHR, TSHR agonist, quantitative high throughput screening, qHTS, HTS, probe identification, CNG, cAMP, cyclic nucleotide gated ion channel PubChem
On to `O=C1CC(c2ccco2)CC2=C1C(c1ccccc1)n1nc(C(F)(F)F)nc1N2` (configuration not stated), for which the outcome was inactive. The value for `O=C(COC(=O)C12CC3CC(CC(Br)(C3)C1)C2)NCc1ccco1` was “inactive”; that for `CC(NC(=O)COC(=O)c1ccco1)C12CC3CC(CC(C3)C1)C2` (configuration not stated) was “inactive”; that for `COc1ccc(C2Nc3cccc(O)c3C(=O)N2Cc2ccccc2)cc1COc1ccc(NC(C)=O)cc1` (configuration not stated) was “inactive”. With `O=C1C2C3CCCC3=C3CCCC3C2C(=O)N1c1ccccc1Cl` (configuration not stated) the entry was “inactive”; with `NC(=O)c1nsc(C(=O)N(CC(=O)NCc2ccc3c(c2)OCO3)C2CCCC2)c1N`, “inactive”; with `O=C(COC(=O)C12CC3CC(CC(C3)C1)C2)NCc1ccco1`, “inactive”. As for `O=C1CC(c2ccccc2)CC2=C1C(c1ccco1)n1nc(C(F)(F)F)nc1N2` (configuration not stated), the outcome was inactive. With `O=C1C2C3CCCC3=C3CCCC3C2C(=O)N1c1ccc(F)cc1` (configuration not stated) the entry was “inactive”; with `O=C1C2C3CCCC3=C3CCCC3C2C(=O)N1c1ccc(Cl)cc1` (configuration not stated), “inactive”. `O=C(COC(=O)C12CC3CC(CC(Cl)(C3)C1)C2)NCc1ccco1`: the outcome was inactive. On to `COc1ccc(C2Nc3ccccc3C(=O)N2Cc2ccco2)cc1COc1c(C)cccc1C` (configuration not stated), for which the result was inactive. With `COc1cc(OC)c(C(=O)N(Cc2ccco2)Cc2cccs2)cc1OC`, the result was inactive.

In the case of `COc1ccc(C(=O)N(Cc2ccco2)Cc2cccs2)cc1`, the outcome was inactive. With `COc1ccc(C2Nc3ccccc3C(=O)N2Cc2ccco2)cc1COc1ccc(NC(C)=O)cc1` (configuration not stated) the entry was “inactive”; with `COc1ccc(C(=O)N(Cc2ccco2)Cc2cccs2)c(O)c1`, “inactive”. The value for `O=C(COC(=O)C12CC3CC(CC(C3)C1)C2)NCC1CCCO1` (configuration not stated) was “inactive”; that for `CCn1c(=O)c(C(=O)CN2CCCc3ccccc32)c(N)n(Cc2ccccc2)c1=O` was “inactive”; that for `Cc1nn(-c2ccccc2)c(N2CCCC2)c1/C=N/n1cnc2scc(-c3ccccc3)c2c1=O` was “inactive”. The value for `NC(=O)c1nsc(C(=O)N(CC(=O)NC2CCCC2)Cc2ccc3c(c2)OCO3)c1N` was “inactive”. As to `COc1ccc(C2Nc3ccccc3C(=O)N2Cc2ccco2)cc1COc1ccc([N+](=O)[O-])cc1` (configuration not stated), the outcome was inactive. With `NC(=O)c1nsc(C(=O)N(CC(=O)NCc2ccc3c(c2)OCO3)C2CCCCC2)c1N` the entry was “inactive”; with `COc1cc(OC)cc(C(=O)N(Cc2ccco2)Cc2cccs2)c1`, “inactive”.

Turning to `O=C1C2C3CCCC3=C3CCCC3C2C(=O)N1c1cccc(Cl)c1` (configuration not stated), the outcome was inactive. In the case of `Cc1sc2ncn(/N=C/c3cn(-c4ccccc4)nc3-c3ccccc3)c(=O)c2c1C`, the outcome was inactive. With `O=c1c2c(-c3ccccc3)csc2ncn1/N=C/c1cn(-c2ccccc2)nc1-c1cccs1` the entry was “inactive”.

With `O=C(COC(=O)C12CC3CC(CC(O)(C3)C1)C2)NCc1ccco1`, the result was inactive.
